# Hits are enriched below; roughly 3.8% of the tested compounds scored in any of these assays.
# Nrf2 block – Nrf2 pathway inhibition; actives 2.1% (n = 360,000); AID 504444; A549 ARE-Fluc reporter, luciferase luminescence, 18-24 h; Potency, µM (top dose mostly 46 µM), without a hit: at the highest dose activity change, negative = inhibition, actives largely listed as inhibitors; further: on the % scale 0 is the no-effect control and ±100 the full control effect; nearly all actives have a fitted effect of over 60% in size
#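 In this cell-based qHTS, ARE-driven firefly luciferase in A549 cells reports Nrf2 activity; the luminescent signal after BugLite lysis is the measured value, with a prior CellTiter-Fluor read for cell health.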
# ELG1 repair inh – blocks ELG1-dependent DNA repair in HEK293T cells; actives 2.3% (n = 330,000); Potency, µM (doses to about 46.1 µM), without a hit: top-dose activity change, negative = inhibition, usual class: inhibitors; HEK293T ELG1-luciferase reporter, luminescence, 16 h; DNA damage induced by 5-fluorouridine; AID 504467; further: on the % scale 0 is the no-effect control and ±100 the full control effect; nearly all actives have a fitted effect of over 55% in size
#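 Cells (2,000 per well) received 5-fluorouridine plus test compound or DMSO and were incubated 16 hr at 37 °C, 5% CO2. Luciferase activity was read by luminescence 30 min after ONE-Glo addition; signal suppression marked inhibition of damage-induced ELG1 function.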
# mIDH1 inhibitor – human IDH1 R132H inhibition. O75874. IDH1-R132H enzyme, NADPH consumption, diaphorase/resazurin fluorescence. Potency, µM (doses to about 76.6 µM), for inactives: at the highest dose activity change, negative = inhibition, usual class: inhibitors. actives 0.093% (n = 390,000); further: on the % scale 0 is the no-effect control and ±100 the full control effect; nearly all actives have a fitted effect of over 65% in size
# Target sequence (O75874 whole entry R132H, stated change not applied): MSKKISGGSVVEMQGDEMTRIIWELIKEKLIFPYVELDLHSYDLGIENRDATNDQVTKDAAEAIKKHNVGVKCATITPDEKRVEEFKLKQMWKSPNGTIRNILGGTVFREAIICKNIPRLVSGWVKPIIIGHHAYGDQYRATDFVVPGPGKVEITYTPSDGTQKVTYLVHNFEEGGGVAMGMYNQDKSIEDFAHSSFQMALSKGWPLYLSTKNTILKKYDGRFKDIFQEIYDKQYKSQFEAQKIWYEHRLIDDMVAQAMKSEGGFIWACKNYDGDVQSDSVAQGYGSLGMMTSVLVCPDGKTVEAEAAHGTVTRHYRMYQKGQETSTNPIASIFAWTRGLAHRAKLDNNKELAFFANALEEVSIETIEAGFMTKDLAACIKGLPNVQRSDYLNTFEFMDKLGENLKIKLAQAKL
#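 IDH1-R132H (0.5 ug/mL) preincubated 30 min with compound, then NADPH (0.016 mM) and alpha-KG (2 mM) added; 80 min at RT, pH 7.5. Remaining NADPH coupled via diaphorase/resazurin to fluorescence (540/590 nm); concentration-response curves normalized to no-enzyme control.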
# A549 tox – kills or reduces viability of A549 cells in Nrf2 counter-screen; actives 0.16% (n = 390,000); A549 ARE-Fluc cells, CellTiter-Fluor viability, 18-24 h; AID 504648; Potency, µM (doses to about 46 µM), for the others: at the top dose activity change, negative = cytotoxicity, usual class: inhibitors; further: on the % scale 0 is the no-effect control and ±100 the full control effect
#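 A549 ARE-Fluc cells in 5% FBS OPTI-MEM, 5000 cells/well, rested 2 h then exposed to compounds in concentration-response for 18-24 h at 37 °C. Viability by CellTiter-Fluor fluorescence (Ex 405/Em 525) after 30 min; luciferase luminescence (BugLite, 15 min, RT) read afterwards.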
# Nrf2 ARE act – Nrf2 pathway activation. AREc32 ARE-luciferase reporter (MCF7-derived line), luminescence, 24 h. Potency, µM (top dose mostly 46.1 µM), for the others: at the top dose activation, hits mostly activators. actives 0.31% (n = 410,000); further: % of control where 0% means no effect; nearly all actives have a fitted effect of over 65% in size
#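 AREc32 cells carrying an ARE-driven firefly luciferase reporter were seeded at 1000 cells/well in OPTI-MEM with 5% FBS, then exposed to compound for 24 hr at 37 deg C. Luminescence was read with Steady-Glo after 30 min at RT.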
# Numbers without * were called inactive; ? = inconclusive; / = no result shown; [ ] = another dose, or the depositor's remark. The call rests on the fitted dose curve; in most records, active means well fitted curve in the direction sought with a large enough effect; inconclusive means small, poorly fitted or top-dose-only effect, or another doubt; inactive means no such curve, though single readings can be large; an effect the other way counts as inactive or inconclusive. Potency means the concentration at half of the fitted maximal effect.
SMILES,Nrf2 block,ELG1 repair inh,mIDH1 inhibitor,A549 tox,Nrf2 ARE act
C=CCOc1ccccc1CN(C(=O)CCl)c1ccc2c(c1)OCO2,3.8%,-1.3%,0.0%,1.6%,22.4µM*
CCCc1c(C)c2ccc(O)c(CN3CCN(c4ccc(F)cc4)CC3)c2oc1=O,9.3%,/,5.9%,11.8%,-0.5%
CCOC(=O)N1CCC(NC(=O)CS(=O)(=O)Cc2nc(-c3cccc(OC)c3)oc2C)CC1,3.2%,?,-0.1%,-0.9%,0.1%
CN(Cc1ccccc1)Cc1nc2c(c(=O)n(C)c(=O)n2C)n1Cc1ccc(F)cc1,-4.7%,18.4µM*,4.4%,-3.3%,0.2%
CC(C)(C)C(CN1CCCC1)OC(=O)c1ccccc1 (stereo not drawn),4.7%,3.3%,2.7%,0.1%,-0.5%
Cc1cccc(N2CCN(C(=O)CSCc3c(C)noc3C)CC2)c1C,1.84µM*,9.9%,-1.8%,-8.0%,1.6%
Cc1ccc(C)c(NC(=O)Nc2csc3c2CCCC3)c1,15.5%,/,-16.1%,4.9%,-1.6%
O=[N+]([O-])c1ccc(Sc2ncccn2)c([N+](=O)[O-])c1,23.1µM*,?,7.4%,?,?
Cc1cc(C)cc(NC(=O)Cn2c(=O)n(Cc3ccc4c(c3)OCO4)c(=O)c3oc4ccccc4c32)c1,8.0%,/,0.0%,-0.9%,4.4%
CCC(/C=C1\Sc2ccc(OC)cc2N1CC)=C\c1sc2ccc(OC)cc2[n+]1CCCS(=O)(=O)[O-],10.3µM*,?,-19.3%,?,-0.3%
COc1ccc(-n2c(-c3ccc(Br)cc3)c[n+]3c2SC(C)C3)cc1 (stereo not drawn),-25.0%,5.8µM*,12.8%,-2.5%,-0.1%
COc1ccc(-c2cc3nc(C)n(N)c(=O)c3s2)cc1,6.51µM*,?,10.2%,16.1%,-3.2%
O=C(CSC1=Nc2ccccc2C2=NC(CCC(=O)NC3CCCCC3)C(=O)N12)Nc1cccc(C(F)(F)F)c1 (stereo not drawn),11.6µM*,/,-2.1%,?,0.9%
COc1cccc(S(=O)(=O)Nc2ccc(C(=O)N3CCN(C(=O)c4ccco4)CC3)cc2)c1,/,18.4µM*,-3.9%,-10.2%,-0.5%
Cc1ccc2nc(-c3ccc(Cl)c(NC(=O)COc4ccc(C(C)C)cc4)c3)oc2c1,?,/,-3.3%,-5.0%,6.3%
Cc1ccccc1C(=O)Nc1cccc(-c2nc3cccnc3s2)c1,-23.9%,/,1.8%,3.2%,7.2%
Cn1cnnc1Sc1ccc(/C=C/C(=O)c2ccc(O)cc2)cc1[N+](=O)[O-],18.4µM*,?,0.0%,?,?
C=CCN(c1ccccc1)S(=O)(=O)c1cccc(C(=O)NCc2ccncc2)c1,?,8.2µM*,2.4%,-3.5%,2.1%
CCOC(=O)/C(C#N)=N/Nc1c(C)n(C)n(-c2ccccc2)c1=O,?,?,9.6%,-29.2%,0.5%
C#CCOc1ccc(/C=C2/C(=O)NN(c3ccc(F)cc3)C2=O)cc1OC,5.1%,15.8%,7.6%,-1.1%,-0.7%
COc1ccc(S(=O)(=O)NCc2ccncc2)cc1OC,/,7.31µM*,0.0%,-8.1%,-1.1%
CC(=O)c1ccc(-c2cccc(-c3nc4ccccn4c3NC3CCCCC3)c2)cc1,?,3.55µM*,-0.4%,?,-5.4%
O=[S+]([O-])(c1c(F)cccc1F)N1CCN([S+](=O)([O-])c2cccc3nonc23)CC1,13.6%,/,/,-1.5%,/
CCOc1ccc(C(=O)CC(C(=O)O)N2CCN(Cc3ccccc3)CC2)cc1 (stereo not drawn),-2.1%,28.7%,2.0%,2.0%,?
CCOC(=O)N1CCN(C(=O)c2cnn3c(C(F)(F)F)cc(-c4cccs4)nc23)CC1,-25.0%,6.51µM*,0.0%,2.1%,0.2%
SMILES,Nrf2 block,ELG1 repair inh,mIDH1 inhibitor,A549 tox,Nrf2 ARE act
COc1cccc(C2CC(c3cccs3)=NN2C(=O)CSc2nc3c(cnn3-c3ccc(F)cc3)c(=O)[nH]2)c1OC (stereo not drawn),?,?,-3.5%,-23.7%,-0.5%
O=[N+]([O-])c1c(NCCO)cc(N2CCCCCC2)c2nonc12,?,-1.5%,1.9%,?,-0.4%
c1nc(N2CCN(Cc3ccc4c(c3)OCO4)CC2)c2[nH]cnc2n1,7.5%,?,9.1%,10.2%,-0.8%
COc1ccc(C2c3ccc(OCc4ccccc4)cc3Oc3ncn(CCN4CCOCC4)c(=N)c32)cc1OC (stereo not drawn),?,/,/,-6.7%,/
COc1ccc(N2CCN(c3ccc4nnc(CCC(=O)Nc5ccc(C)cc5)n4n3)CC2)cc1,?,?,-6.2%,1.7%,-0.2%
CC1CCCCC1NC(=O)CN1C(=O)NC(Cc2ccccc2)(Cc2ccccc2)C1=O (stereo not drawn),?,-4.4%,3.1%,11.0%,1.4%
CCS(=O)(=O)N1CCc2cc(C(=O)N3CCN(c4ccc(OC)cc4)CC3)ccc21,?,/,0.4%,-4.7%,6.1%
COc1ccccc1Nc1c2ccccc2nc2ccccc12,14.6µM*,?,-3.8%,?,3.8%
Cc1ccc(C)c(SC2=NS(=O)(=O)c3ccccc32)c1,-1.2%,/,/,-8.2%,/
Cc1ccc(S(=O)(=O)NCC(=O)NCc2ccncc2)cc1,1.8%,-8.7%,2.9%,0.6%,0.1%
Cc1cccc(C)c1NC(=O)CNC(=O)C(NC(=O)c1ccc(C(C)(C)C)cc1)C(C)C (stereo not drawn),-5.5%,5.17µM*,-2.1%,0.4%,0.0%
CCOc1ccc(C(=O)Nc2ccc(NC(=O)c3ccccc3)cc2)cc1Br,-3.2%,3.8%,1.1%,0.2%,0.3%
CC1CCCN(C(=O)N2c3ccccc3Sc3ccccc32)C1 (stereo not drawn),16.4µM*,-1.2%,4.0%,?,-0.2%
Cc1cccc(C(=O)NNc2ncnc3c2cnn3-c2ccc(C)c(Cl)c2)c1,/,/,-21.4%,9.6%,0.3%
COc1cccc(C(=O)COc2ccc(NC(=O)c3cccs3)cc2)c1,?,14.6µM*,3.7%,-20.7%,2.9%
Cc1ccc(S(=O)(=O)N(C)CCN(C)c2nc(-c3cccs3)nc3ccccc23)cc1,-2.5%,/,/,10.8%,/
CC(=O)c1cccc(NC(=O)Nc2cnn(Cc3ccc(Cl)cc3Cl)c2)c1,?,25.9µM*,9.2%,0.2%,0.8%
Cc1ccc(CNC(=O)CN2C(=O)C3(SCC(=O)N3c3cc(C)cc(C)c3)c3ccccc32)cc1 (stereo not drawn),-1.5%,/,-3.8%,-10.6%,3.1%
COC(=O)c1sccc1NC(=O)c1cccc(OC)c1,13.6%,-6.4%,4.1%,3.1%,6.31µM*
O=C(CCS(=O)(=O)c1ccc(F)cc1)Nc1nc(-c2ccncc2)cs1,-6.2%,4.8%,-0.7%,-4.1%,15.8µM*
CC(C)Cn1c(N)c(C(=O)COC(=O)c2ccc(Br)cc2)c(=O)n(C)c1=O,?,20.6µM*,13.5%,-15.6%,-1.1%
